Source: PubChem BioAssay (National Center for Advancing Translational Sciences (NCATS))
Pol kappa inh-1: blocks human DNA polymerase kappa activity; purified Pol kappa, fluorescent DNA synthesis assay, 10 min; 0.53% of 400,000 active; AID 588579; Q9UBT6; Potency, µM (titrated, usually from 107 µM), without a hit: at the top dose activity, negative = inhibition, hits mostly inhibitors; note: potency is the fitted concentration of half-maximal effect; % is set by controls: 0 for no effect and ±100 for the full control effect
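First, compounds were pin-transferred onto 10 nM Pol kappa. After 15 min at room temperature, substrate was added to 50 nM final. Fluorescence was then measured kinetically at 0 and 10 min.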
POLI inh: DNA polymerase iota (human) inhibition. Potency, µM (highest dose often 115 µM), for the others: at the highest dose activity, negative = inhibition, hits mostly inhibitors. 1% of 390,000 active. Q9UNA4. Pol iota fluorescent replication assay, 10 min; note: potency is the fitted concentration of half-maximal effect
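Pol iota at 10 nM preincubated 15 min with compounds at room temperature; reaction started with fluorescent substrate, 50 nM final. Fluorescence read kinetically at 0 and 10 min; buffer-only wells as negative control.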
KAT2A inh: GCN5L2 (KAT2A) acetyltransferase inhibition; Q92830; GCN5L2 HAT assay, ThioGlo1 CoA-SH fluorescence; Potency, µM (top dose mostly 58.9 µM), inactives show at the top dose activity change, negative = inhibition, hits mostly inhibitors; 0.21% of 390,000 active; AID 504327; note: potency is the fitted concentration of half-maximal effect; % is set by controls: 0 for no effect and ±100 for the full control effect
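ThioGlo1-coupled HAT assay: 20nM GCN5L2, 70uM acetyl-CoA, 75uM H3(1-25) peptide, pH 7.5. Fluorescence read at 340/540nm at start and after 20 min at room temperature.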
GLS inhibitor: blocks human kidney-isoform glutaminase activity; O94925; GLS enzymatic activity, qHTS titration; Potency, µM (doses to about 45.5 µM), for the others: at the highest dose activity change, negative = inhibition, hits mostly inhibitors; 0.21% of 410,000 active; note: potency is the fitted concentration of half-maximal effect; % is set by controls: 0 for no effect and ±100 for the full control effect
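Human kidney-isoform GLS in 45 mM KH2PO4 pH 8.2, 0.02% Tween-20, with compound, started with 1mM L-Glutamine (added stock). Glutamate oxidase/HRP/Amplex red coupled fluorescence read at start and after 30 min at RT.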
Pol eta inh-1: blocks human DNA polymerase eta activity; Potency, µM (top dose mostly 114 µM), for the others: at the top dose activity change, negative = inhibition, actives largely listed as inhibitors; 1.2% of 390,000 active; recombinant Pol eta, fluorescent DNA replication assay; note: potency is the fitted concentration of half-maximal effect; % is set by controls: 0 for no effect and ±100 for the full control effect
Target sequence (Q9Y253 whole entry, looked up): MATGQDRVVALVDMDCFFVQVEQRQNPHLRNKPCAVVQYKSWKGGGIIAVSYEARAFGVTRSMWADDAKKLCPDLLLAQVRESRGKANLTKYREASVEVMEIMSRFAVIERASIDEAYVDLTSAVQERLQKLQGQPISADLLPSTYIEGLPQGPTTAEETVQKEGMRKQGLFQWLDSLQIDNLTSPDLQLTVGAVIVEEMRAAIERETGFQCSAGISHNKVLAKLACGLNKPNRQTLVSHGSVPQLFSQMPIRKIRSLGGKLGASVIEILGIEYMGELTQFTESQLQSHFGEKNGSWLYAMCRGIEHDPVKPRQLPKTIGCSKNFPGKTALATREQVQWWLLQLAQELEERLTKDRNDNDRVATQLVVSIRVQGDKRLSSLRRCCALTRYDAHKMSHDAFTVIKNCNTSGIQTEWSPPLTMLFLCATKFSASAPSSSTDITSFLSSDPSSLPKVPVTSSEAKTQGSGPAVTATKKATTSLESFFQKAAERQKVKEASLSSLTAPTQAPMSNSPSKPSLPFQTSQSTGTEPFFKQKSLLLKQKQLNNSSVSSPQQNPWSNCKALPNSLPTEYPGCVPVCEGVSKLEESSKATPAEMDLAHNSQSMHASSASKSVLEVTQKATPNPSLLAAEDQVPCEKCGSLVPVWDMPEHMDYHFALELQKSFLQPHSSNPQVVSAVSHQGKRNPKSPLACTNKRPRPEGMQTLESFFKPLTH
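Pol eta at 10 nM preincubated with compounds 15 min at room temperature; reaction started with fluorescent substrate (50 nM final) and read kinetically at 0 and 10 min.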
Pol beta inh: inhibitors of human DNA polymerase beta; P06746; Pol beta primer extension/strand displacement, fluorescence kinetic; Potency, µM (doses to about 114 µM), inactives show top-dose activity change, negative = inhibition, usual class: inhibitors; 1.3% of 340,000 active; AID 485314; note: potency is the fitted concentration of half-maximal effect; % is set by controls: 0 for no effect and ±100 for the full control effect
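10 nM enzyme + cpd, 15 min RT; start with substrate 50 nM final; read 0 min and after 10 min RT. Corrected, normalized data; 4-parameter Hill curve fit.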
GALK confirm: galactokinase (human) inhibition, confirmation; 70% of 150 active; Potency, µM (doses to about 115 µM), without a hit: at the top dose activity, negative = inhibition, usual class: inhibitors; purified GALK, Kinase-Glo ATP depletion luminescence; shares compounds with Pol eta inh-1
GALK redox cs: redox cycling activity in phenol red-HRP assay. shares compounds with Pol eta inh-1. Phenol red-HRP H2O2 redox cycling, absorbance 600 nm. Potency, µM (titrated, usually from 115 µM), without a hit: at the highest dose activity change, negative = H2O2 signal, most hits filed as inhibitors. 40% of 150 active. AID 2035
HEK293 tox: counter-screen for GALK inhibitors: HEK293 cell cytotoxicity; shares compounds with Pol eta inh-1; HEK-293 viability, ATP luminescence (CellTiter-Glo), 24/48 h; Potency, µM (titrated, usually from 46.1 µM), inactives show at the highest dose activity change, negative = cytotoxicity, most hits filed as inhibitors; 10% of 170 active; AID 2547; note: potency is the fitted concentration of half-maximal effect; % is set by controls: 0 for no effect and ±100 for the full control effect
Pol kappa inh-2: Pol kappa (human) inhibition, cherry-pick confirmation | shares compounds with Pol eta inh-1 | purified Pol-kappa, fluorescent strand-displacement substrate | 76% of 920 active | Potency, µM, most hits filed as inhibitors; note: potency is the fitted concentration of half-maximal effect
Pol eta inh-2: confirmation of human DNA polymerase eta inhibitors. shares compounds with Pol eta inh-1. Pol eta primer extension, TAMRA/BHQ fluorescence, 10 min. Potency, µM, usual class: inhibitors. 64% of 2,600 active; note: potency is the fitted concentration of half-maximal effect
* = called active by the depositor; ? = inconclusive; . = no result shown; [ ] = another dose, or the depositor's remark. Compounds with a hit are over-represented: about 2.4% of the library has one in this group of screens. Calls come from the whole dose curve; as a rule, active = well fitted curve in the direction sought with a large enough effect; inconclusive = small, poorly fitted or top-dose-only effect, or another doubt; inactive = no such curve, though single readings can be large; an effect the other way counts as inactive or inconclusive.

SMILES | Pol kappa inh-1 | POLI inh | KAT2A inh | GLS inhibitor | Pol eta inh-1 | Pol beta inh | Pol eta inh-2 | others
CCN1CCOC(=O)C1CC(=O)Nc1cc(C)ccc1OC (stereo not given) | -15% | 12% | -6% | -1% | -2% | 0% | .
Cc1ccc(S(=O)(=O)N2CCN(c3nc(C(N)=O)nc4ccccc34)CC2)cc1 | 3% | 17% | . | . | . | . | .
Cc1cc(Cl)ccc1Nc1nc(NCc2ccco2)nc2nccnc12 | -7% | 1% | . | . | . | . | .
Cc1ccc(C)c(/C=C(\C(=O)O)c2ccc(S(=O)(=O)N3CCCCC3)s2)c1 | ? | ? | -21% | 5% | 50µM* | 22µM* | ?
Cc1cccc(OCC(=O)N/N=C/C=C/c2ccco2)c1 | ? | ? | ? | -6% | ? | 35µM* | ?
O=c1[nH]n2c(=O)c3c([nH]c2c1N=Nc1cccc(Cl)c1)CCCC3 | -15% | 1% | ? | ? | ? | ? | 76*
CCOc1ccc(C(=O)Nc2cc(NC(=O)c3ccc(OCC)c(Cl)c3)cc(C(=O)O)c2)cc1Cl | -1% | ? | 3% | ? | 32µM* | 18µM* | . | Pol kappa inh-2=21*
CSc1ccc(/C=C2\C(=N)N3N=C(CC(=O)N4CCOCC4)SC3=NC2=O)cc1 | ? | ? | ? | 14% | -24% | 3% | .
CCOC(=O)C1(Cc2cccc(F)c2)CCN(C(=O)COC)CC1 | 0% | -3% | 3% | 4% | 1% | 11% | . | GALK confirm=-3%;GALK redox cs=0%;HEK293 tox=-19%
CC1C=CC(C)C(C(=O)O)C1C(=O)O (stereo not given) | 40µM* | ? | 2% | 3% | 2.5µM* | 5.6µM* | 5.4*
Cn1c(=O)cc(Nc2ccccc2)[nH]c1=O | -8% | 137% | -4% | 2% | -5% | -6% | .
CN(C)c1ccc(C(=O)/C=C/c2cccnc2)cc1 | 2% | -26% | 7% | 13% | 7% | 1% | .
Oc1ccc(NCc2ccccc2OCc2ccccc2Cl)cc1 | -26% | ? | -3% | ? | . | 24% | ?
O=[N+]([O-])c1ccc(-c2csc(N/N=C/c3cccnc3)n2)cc1 | -17% | -23% | -8% | -3% | -2% | 25% | .
Cc1ccc(S(=O)(=O)N2CCCCC2)cc1C(=O)Nc1cccnc1 | -42% | 50µM* | -5% | -12% | 18µM* | 32µM* | 76*
CCn1nc([N+](=O)[O-])c(C(C#N)c2nc3cc(C(F)(F)F)ccc3s2)c(Cl)c1=O (stereo not given) | -10% | ? | ? | 17% | 89µM* | 56µM* | . | Pol kappa inh-2=60*
CN(C)c1ccc(C=Nc2ccc(/C=C3\C=Cc4ccccc43)cc2)cc1 | -4% | 20% | . | . | . | . | .
CN(C)C1C(=O)C(C(N)=O)=C(O)[C@@]2(O)C(=O)C3=C(O)c4c(O)ccc(Cl)c4C(O)[C@H]3C[C@@H]12 (stereo not given in full) | -14%[60.1 µM] | . | 8% | . | . | . | .
COc1ccc2cc(-c3nc4ccc(C(=O)O)cc4[nH]3)c(=O)oc2c1 | -8%[60.1 µM] | ? | -9% | -16% | 45µM* | ? | ? | Pol kappa inh-2=21*
N#C/C(=C\c1coc2ccc(O)cc2c1=O)C(=O)Nc1nc2ccccc2s1 | 2.8µM* | ? | ? | -28% | 3.5µM* | ? | . | GALK confirm=33µM*;GALK redox cs=-1%;HEK293 tox=?
COCc1cc(=O)n2[nH]c(-c3ccsc3-n3c(C)ccc3C)cc2n1 | 11µM* | ? | -9% | ? | 10µM* | 32µM* | 60* | Pol kappa inh-2=30*
Cc1ccc(NC(=O)CN(C)S(=O)(=O)c2ccc3[nH]c(=O)oc3c2)c(C)c1 | -8% | -7% | 0% | 3% | 79µM* | ? | 27*
O=[N+]([O-])c1cc(Br)c(O)c(/C=N/Nc2nnnn2-c2cccc3ccccc23)c1 | -21% | -19% | ? | ? | 71µM* | ? | . | GALK confirm=30µM*;GALK redox cs=-2%;HEK293 tox=-1%
Cc1ccc(NC(=O)Cn2cc(S(=O)(=O)Cc3cccc(Cl)c3)c3ccccc32)cc1C | -3% | 16% | -11% | -5% | -22% | -2% | .
COc1cccc(Nc2cc(C)nc3nc(-c4ccc(Cl)cc4)nn23)c1 | -14% | ? | -6% | 1% | 79µM* | ? | . | Pol kappa inh-2=11*
SMILES | Pol kappa inh-1 | POLI inh | KAT2A inh | GLS inhibitor | Pol eta inh-1 | Pol beta inh | Pol eta inh-2 | others
Cc1cc[n+](-c2[nH]c(=O)sc2/C=N/NC([S-])=Nc2ccccc2)cc1 | 79µM* | 22µM* | -19% | 25% | 22µM* | -14% | 76*
CN1CCCc2cc(/C=C/c3ccnc4ccccc34)ccc21 | 1% | 11% | . | . | . | . | .
COc1ccc(/C=C2\CCc3c2nc2ccccc2c3C(=O)O)cc1OC | -23% | ? | ? | 11µM* | 20µM* | -8% | 54*
Cc1nn(-c2ccccc2)c(C)c1-c1cc(C(=O)N/N=C/c2ccc(O)cc2)[nH]n1 | 79µM* | 20µM* | -2% | 20% | 28µM* | 10µM* | 43*
COc1cccc(-c2nn(-c3ccccc3)cc2C(=O)OCC(=O)Nc2ncc(Cl)cc2Cl)c1 | -23% | -3% | -13% | -9% | 5% | -5%[57.1 µM] | .
O=C(Nc1ccc(O)c(-c2nc3ccccc3o2)c1)C1(c2ccc([N+](=O)[O-])cc2)CCCC1 | -8% | 50% | -5% | 2% | -14% | -7%[57.1 µM] | .
O=S(=O)(NCc1cccs1)c1ccc(Br)s1 | . | . | -12% | . | . | 18% | . | GALK confirm=-9%;GALK redox cs=0%;HEK293 tox=13%
